Hit rate of the full screen: of about 65,000 compounds, about 95 (0.1%) were called active.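 The calls were made as follows: active = inhibition above the screen-wide mean inhibition plus 3 SD (cut at about 21% in these data); inactive = the rest.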 The sample as a whole holds a higher share of actives than the screen did.
molecular target: cAMP-dependent protein kinase catalytic subunit alpha (Homo sapiens) (UniProt P17612); test: PKA catalytic subunit kinase inhibition – biochemical, ATP-depletion luminescence, Kemptide substrate, primary screen (AID 524); settings: PKA Kemptide phosphorylation, Kinase-Glo ATP luminescence; at 6 µM; stronger effect = higher value

inhibition, inactive:
CCOc1nc(-c2ccc(OC)cc2)ccc1-c1noc(-c2cc(OC)c(OC)c(OC)c2)n1 -0.3%
CCOC(=O)N1CCN(CC(=O)c2c(C)[nH]c3ccccc23)CC1 -3.4%
CCCn1c(SCC(=O)Nc2c(C)cccc2C)nnc1C(C)C 4.9%
CCOC(=O)CN1C(=O)C(O)(CC(=O)c2ccccn2)c2ccccc21 (stereo not drawn) 10.4%
Cc1cccc(OCc2nnc(SCc3nc4cc(C(F)(F)F)ccc4c(=O)[nH]3)o2)c1 3.4%
Cc1cc(C(=O)CC#N)c(C)n1CC(F)(F)F 6%
Cc1nnc(SCC(=O)NCc2cccs2)[nH]c1=O 12.3%
CCCCOc1ccccc1/C=c1/sc2nc(-c3oc4ccccc4c3C)nn2c1=O 2%
O=C(C1CCN(c2nnc(-n3cccc3)s2)CC1)N1CCc2ccccc2C1 -3.8%
Cc1nc(NC(=O)C23CCC(C)(C(=O)O2)C3(C)C)sc1C (stereo not drawn) 1.8%
CC1CCCCC1NC(=O)CSc1nnc(N)s1 (stereo not drawn) 5.7%
CC(=O)Oc1ccc(C(=O)Nc2nccs2)cc1 -2.3%
COc1ccc2nc(NC(=O)c3ccc(Br)s3)sc2c1 -4.9%
COc1cccc2cc(C(C)N(CCCN3CCOCC3)C(=O)Nc3ccc(Cl)cc3)oc12 (stereo not drawn) 0.5%
Cn1cccc1C(=O)NC(=O)COC(=O)Cc1coc2ccc3ccccc3c12 5.5%
COC(=O)c1ccc(NC(=O)c2ccco2)cc1 -3.7%
O=C(O)COc1nsnc1N1CCOCC1 -0.4%
CCCCNc1nc2c(c(=O)[nH]c(=O)n2C)n1CCOc1ccccc1 -1.2%
COc1ccccc1Cn1c(=S)[nH]c2cc(C(=O)N3CCN(C)CC3)ccc2c1=O 4.3%
COC(CCN(C)C)(c1ccccc1)c1ccccc1 9.3%
O=C(O)Cc1ccc(NC(=O)C2CCCCC2C(=O)O)cc1 (stereo not drawn) 9.2%
O=C(Nc1nc(-c2ccc3c(c2)OCO3)cs1)c1ccncc1 -1.3%
Cc1ccc(Cc2cncc(O)c2)cc1S(=O)(=O)O -3.1%
CCCCCCOC(=O)NCC(O)c1ccccc1 (stereo not drawn) 3.5%
CN(CCc1ccccn1)S(=O)(=O)c1ccc2c3c(cccc13)C(=O)N2 4.5%
Cc1cc(C)cc(NC(=O)C2CCN(c3nc(C)cc(C)n3)CC2)c1 6.7%
CCc1ccc(CCC(=O)Nc2ccc(S(N)(=O)=O)cc2)o1 -0.9%
O=C(CSc1nnc(-c2ccoc2)o1)N1CCOCC1 -16.1%
COc1ccc(CN2CC(C(=O)NCCN3CCN(c4ccccc4F)CC3)CC2=O)cc1 (stereo not drawn) -0.3%
CCn1c(SCC(=O)Nc2cccc(F)c2)nnc1-c1cc2cc(Br)ccc2o1 10.1%
CCC(C)n1[nH]c(=O)cc1N (stereo not drawn) -5.4%
CC(C)N(C(=O)Cn1c(SCC(=O)N2CCN(c3ccccc3)CC2)nc2ccccc21)C(C)C 7.5%
Cc1nc(SC(C)C)[nH]c(=O)c1Cc1ccccc1 5.4%
O=S(=O)(NCc1cccnc1)c1ccc(Br)s1 -2.9%
CC1=Nn2c(nnc2-c2ccccc2)SC1 4.2%
Cc1cccc(N2CCN(C(=O)C3CCN(S(=O)(=O)c4cnc[nH]4)CC3)CC2)c1C 9.6%
Cc1ccccc1-n1c(SCC(=O)NCc2cccs2)nnc1-c1ccncc1 11.7%
O=C(C1CC1)N1CCN=C1SCc1ccc(Cl)cc1 6.8%

From PubChem BioAssay AID524 (The Scripps Research Institute Molecular Screening Center, 2006)
